{
  "source": "the supplement of paper PMC3724861",
  "note": "Only a selection was taken, and hits are over-represented in it overall. No count for the full screen is at hand.",
  "data": [
    {"tested_on": "T1, Caupolican (Caup) homeodomain DNA-binding domain", "T1 sequence": "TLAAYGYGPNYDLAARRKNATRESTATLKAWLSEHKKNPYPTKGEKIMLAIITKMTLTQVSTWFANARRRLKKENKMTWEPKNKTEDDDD", "assay": "PBM E-score (8-mer, recovered from the published 9-mer minima) (E-score (dimensionless, -0.5 to 0.5)); Drosophila protein; higher = stronger relative binding preference, active = 0.31 or more", "outline": "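Caup's homeodomain DNA-binding domain (residues 214-303) was made by in vitro transcription and translation and applied at 100 nM to custom-designed protein binding microarrays. Each value is an enrichment score that gives relative binding preference for a short DNA word, with higher meaning stronger. The 8-mer values were recovered from published 9-mer scores, each of which was the minimum of its two constituent 8-mer scores. A cutoff of 0.31 marks candidate sites.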", "values": [
      {"sequence": "AAGTGAGA", "PBM E-score": "-0.0758 (inactive)"},
      {"sequence": "GGACAACC", "PBM E-score": "0.169 (inactive)"},
      {"sequence": "CTTGTACA", "PBM E-score": "0.44 (active)"},
      {"sequence": "GTACATAA", "PBM E-score": "0.361 (active)"},
      {"sequence": "CGGATGGC", "PBM E-score": "-0.0761 (inactive)"},
      {"sequence": "AATGTAAT", "PBM E-score": "0.303 (inactive)"},
      {"sequence": "TAACTAAA", "PBM E-score": "0.109 (inactive)"},
      {"sequence": "CGCAGGAC", "PBM E-score": "-0.0855 (inactive)"},
      {"sequence": "CGTGTTTA", "PBM E-score": "0.319 (active)"},
      {"sequence": "CACGAAAG", "PBM E-score": "0.0338 (inactive)"},
      {"sequence": "AGGGTATC", "PBM E-score": "-0.045 (inactive)"},
      {"sequence": "ATGTACAT", "PBM E-score": "≥ 0.469 (active)"},
      {"sequence": "GCTGTCAA", "PBM E-score": "0.057 (inactive)"},
      {"sequence": "CCTCACAA", "PBM E-score": "-0.0288 (inactive)"},
      {"sequence": "GACATATC", "PBM E-score": "0.256 (inactive)"},
      {"sequence": "ACATGGAG", "PBM E-score": "0.257 (inactive)"},
      {"sequence": "CGTGAACA", "PBM E-score": "0.206 (inactive)"},
      {"sequence": "GTATACAA", "PBM E-score": "0.318 (active)"},
      {"sequence": "CGGTACAA", "PBM E-score": "0.234 (inactive)"},
      {"sequence": "AGTGACGC", "PBM E-score": "-0.155 (inactive)"},
      {"sequence": "GGCTAAAC", "PBM E-score": "-0.0281 (inactive)"},
      {"sequence": "GAACATCA", "PBM E-score": "0.259 (inactive)"},
      {"sequence": "ACATGCAA", "PBM E-score": "0.323 (active)"},
      {"sequence": "CGATGCTC", "PBM E-score": "-0.13 (inactive)"},
      {"sequence": "GTTAGGAA", "PBM E-score": "0.0363 (inactive)"},
      {"sequence": "ATGTTAAT", "PBM E-score": "0.352 (active)"},
      {"sequence": "ATGTGTCA", "PBM E-score": "0.297 (inactive)"},
      {"sequence": "AATGTTCC", "PBM E-score": "0.2 (inactive)"},
      {"sequence": "ACCGTGTC", "PBM E-score": "0.312 (active)"},
      {"sequence": "GACGCACA", "PBM E-score": "-0.0232 (inactive)"},
      {"sequence": "GGCTTGCA", "PBM E-score": "-0.0355 (inactive)"},
      {"sequence": "GCATGAAA", "PBM E-score": "0.111 (inactive)"},
      {"sequence": "CACATGGG", "PBM E-score": "-0.0556 (inactive)"},
      {"sequence": "ATACAACG", "PBM E-score": "0.283 (inactive)"},
      {"sequence": "ATATTACG", "PBM E-score": "0.16 (inactive)"},
      {"sequence": "ATATGCTG", "PBM E-score": "0.0997 (inactive)"},
      {"sequence": "CTTACATA", "PBM E-score": "0.288 (inactive)"},
      {"sequence": "CGATGTAG", "PBM E-score": "0.179 (inactive)"},
      {"sequence": "TGCATGCA", "PBM E-score": "0.0646 (inactive)"},
      {"sequence": "ACCCATCG", "PBM E-score": "-0.0141 (inactive)"},
      {"sequence": "CGAAGTCC", "PBM E-score": "-0.149 (inactive)"},
      {"sequence": "ACCAGTTC", "PBM E-score": "-0.0567 (inactive)"},
      {"sequence": "CAACTCAC", "PBM E-score": "0.0566 (inactive)"},
      {"sequence": "CTAGAATC", "PBM E-score": "0.0169 (inactive)"},
      {"sequence": "TCGGCAAA", "PBM E-score": "-0.0466 (inactive)"},
      {"sequence": "CCAACACA", "PBM E-score": "0.17 (inactive)"},
      {"sequence": "CCAAGTAA", "PBM E-score": "0.0669 (inactive)"},
      {"sequence": "AACAACGC", "PBM E-score": "0.182 (inactive)"},
      {"sequence": "CAAACATC", "PBM E-score": "0.23 (inactive)"},
      {"sequence": "AACATGGC", "PBM E-score": "0.328 (active)"},
      {"sequence": "CGAACGAC", "PBM E-score": "0.0606 (inactive)"},
      {"sequence": "GTATGATA", "PBM E-score": "0.242 (inactive)"},
      {"sequence": "AAATGTAT", "PBM E-score": "0.241 (inactive)"},
      {"sequence": "TACACGTA", "PBM E-score": "0.361 (active)"},
      {"sequence": "AAATGCAT", "PBM E-score": "0.0673 (inactive)"},
      {"sequence": "GGAGGGAA", "PBM E-score": "-0.186 (inactive)"},
      {"sequence": "ACACCCTC", "PBM E-score": "-0.0435 (inactive)"},
      {"sequence": "TGTTACAA", "PBM E-score": "0.42 (active)"},
      {"sequence": "GATAGATC", "PBM E-score": "0.0307 (inactive)"},
      {"sequence": "GAACATTA", "PBM E-score": "0.219 (inactive)"},
      {"sequence": "AATTACCA", "PBM E-score": "0.184 (inactive)"},
      {"sequence": "AACACGGG", "PBM E-score": "0.32 (active)"},
      {"sequence": "CGTGTTAG", "PBM E-score": "0.285 (inactive)"},
      {"sequence": "ACTTGTCG", "PBM E-score": "0.266 (inactive)"},
      {"sequence": "GCATCTAC", "PBM E-score": "0.0527 (inactive)"},
      {"sequence": "ACTTGTCC", "PBM E-score": "0.237 (inactive)"},
      {"sequence": "GGACATAA", "PBM E-score": "0.211 (inactive)"},
      {"sequence": "AGTAACAG", "PBM E-score": "0.19 (inactive)"},
      {"sequence": "AATAACAT", "PBM E-score": "0.348 (active)"}
    ]}
  ]
}
